Screening results deposited in PubChem BioAssay by National Center for Advancing Translational Sciences (NCATS).
Sampled rows, rich in hits. Any-hit rate of the full collection: about 3.2%.
Tau FP inhib: inhibitors of human tau fibril formation; P10636; K18 P301L tau heparin fibrillization, Alexa594 FP, 6 h; Potency, µM (doses to about 57.7 µM), hits mostly inhibitors; 280,000 compounds, 0.39% hits; AID 1468; also: nearly all actives have a fitted effect of over 55% in size
Target sequence (P10636 561-689 P618L limits assumed): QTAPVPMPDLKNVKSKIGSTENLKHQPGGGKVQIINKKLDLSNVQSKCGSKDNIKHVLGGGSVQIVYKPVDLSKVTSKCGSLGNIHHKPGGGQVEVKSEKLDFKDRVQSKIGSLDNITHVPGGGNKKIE
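Recombinant K18 P301L […], labeled with Alexa 594 at 0.24 uM over 15 uM unlabeled; heparin inducer 20 uM final; 37 C, 6 hr; FP endpoint.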
Tau fluor cs: counter-screen for tau fibril formation inhibitors | 280,000 compounds, 0.93% hits | tau K18 P301L Alexa594 fluorescence, heparin fibrillization | Potency, µM (titrated, usually from 57.7 µM); also: nearly all actives have a fitted effect of over 55% in size
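Human tau K18 P301L (15 uM unlabeled, 0.24 uM Alexa 594-labeled) in 100 mM sodium acetate pH 7 with 20 uM heparin, 6 hr at 37 C. ThT 30 uM added, 1 hr ambient; Alexa 594 FP and total fluorescence read at 555/632 nm.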
GoLoco inh red: blocks human Gai1 binding to RGS12 GoLoco peptide, red readout | Gai1:RGS12 GoLoco peptide FP, rhodamine, 10 min | 230,000 compounds, 0.44% hits | Potency, µM (top dose mostly 61.6 µM), hits mostly inhibitors | P63096; active = well fitted inhibition curve with a large enough effect, not every such curve was filed as active; inactive = no such curve, though single readings can be large or run the other way; also: nearly all actives have a fitted effect of over 30% in size
TR SRC2 fluor cs: counter-screen for TRb-SRC2 inhibitors: fluorescence interference; TRb/SRC2 Texas Red total fluorescence interference; 280,000 compounds, 0.29% hits; Potency, µM (highest dose often 106 µM); AID 1479; active = well fitted curve in either direction with a large enough effect; inconclusive = small, poorly fitted or top-dose-only effect
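Human TRb ligand-binding domain at 0.6 uM with 20 nM Texas Red SRC2 peptide in Tris buffer containing 1 uM T3 and 5% DMSO, incubated with compound 5 h at ambient temperature. Total fluorescence (555/632 nm) calculated as parallel + 2 × perpendicular.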
Tau fibril ThT: inhibitors of human tau fibril formation, thioflavin T binding | P10636 | recombinant tau K18 P301L (four-repeat tau fragment), heparin-induced fibrillization, ThT fluorescence | Potency, µM (series often up to 57.4 µM), actives largely listed as inhibitors | 270,000 compounds, 2.1% hits; also: nearly all actives have a fitted effect of over 55% in size
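Tau K18 P301L fragment (15 uM unlabeled plus 0.24 uM Alexa 594-labeled) in 100 mM sodium acetate pH 7 with compound, fibrillization induced by 20 uM heparin for 6 hr at 37 C. Thioflavin T (30 uM) added, fluorescence read after 1 hr (ex 450, em 510 nm).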
TRb-SRC2 inh: TRbeta-SRC2 interaction inhibition. P10828. TRbeta-SRC2 peptide binding, fluorescence polarization; receptor liganded with 1 µM T3. Potency, µM (titrated, usually from 106 µM), usual class: inhibitors. 280,000 compounds, 0.065% hits; also: nearly all actives have a fitted effect of over 50% in size
Target sequence (P10828 whole entry, looked up): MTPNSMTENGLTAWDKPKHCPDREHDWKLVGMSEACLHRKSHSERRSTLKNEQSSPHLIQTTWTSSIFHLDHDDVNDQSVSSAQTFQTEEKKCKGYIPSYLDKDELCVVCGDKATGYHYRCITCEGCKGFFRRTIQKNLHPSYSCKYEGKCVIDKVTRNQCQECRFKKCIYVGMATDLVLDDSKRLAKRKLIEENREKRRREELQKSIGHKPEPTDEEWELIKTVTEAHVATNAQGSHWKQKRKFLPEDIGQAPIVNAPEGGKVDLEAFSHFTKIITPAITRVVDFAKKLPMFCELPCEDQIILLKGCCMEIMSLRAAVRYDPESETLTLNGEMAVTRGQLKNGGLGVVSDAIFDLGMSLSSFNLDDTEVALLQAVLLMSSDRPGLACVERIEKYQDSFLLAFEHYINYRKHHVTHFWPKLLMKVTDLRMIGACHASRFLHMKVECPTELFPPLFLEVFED
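Binding of a 20-amino-acid Texas Red SRC2 peptide (20 nM) to TRb ligand-binding domain (0.6 uM) with agonist T3 at 1 uM was followed by fluorescence polarization after a 5 hr room-temperature incubation.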
Large screens that a line does not name were inactive; [ ] = another dose, or the depositor's remark. Unless noted, calls follow the shape of the dose curve; as a rule, active = well fitted curve in the direction sought with a large enough effect; inconclusive = small, poorly fitted or top-dose-only effect, or another doubt; inactive = no such curve, though single readings can be large; an effect the other way counts as inactive or inconclusive.

CCOC(=O)/C=C(C)\C=C\c1c[nH]c2ccccc12	Tau fluor cs 14µM[quencher], Tau fibril ThT inconclusive
CC(=O)N1CCC(=NNc2nc3ccccc3[nH]2)CC1	Tau fibril ThT inconclusive
Cc1cc(N/N=C/c2ccc(Cl)cc2Cl)nc(NCc2ccccc2)n1	Tau fibril ThT inconclusive
Cc1ccc(NCN2C(=O)C3C4C=CC(C4)C3C2=O)cc1 (stereo unspecified)	none
COC(=O)c1c(NC(=O)CCCOc2cccc(C)c2)sc2c1CCC2	Tau fibril ThT inconclusive (no result: GoLoco inh red)
COc1ccccc1CNc1cc(-c2ccoc2)ncn1	none (no result: Tau FP inhib, Tau fluor cs, TR SRC2 fluor cs, Tau fibril ThT, TRb-SRC2 inh)
NC(=S)N=Nc1c(O)[nH]c2c(Br)cc(Br)cc12	Tau fibril ThT 7.9µM
CCn1c(CN2CCCCC2)nc2cc(NC(=O)COc3ccccc3C(C)(C)C)ccc21	TR SRC2 fluor cs 282µM[quencher] (no result: GoLoco inh red)
S=C1CCSc2ccc(Cl)cc2N1	none
CC(=O)Nc1ccc(S(=O)(=O)/N=C2\C(=O)c3ccccc3C([O-])=C2n2cc[n+](-c3ccccn3)c2)cc1	Tau FP inhib inconclusive, Tau fluor cs 14µM[quencher], Tau fibril ThT 13µM
CCCCCCC1=Cc2cc(OC)c(OC)cc2C(C(C(C)=O)C(=O)OC)O1 (stereo unspecified)	none (no result: GoLoco inh red)
COc1cc(/C=N/NC(=O)C(Cc2c[nH]c3ccccc23)NC(=O)OCC(C)C)cc([N+](=O)[O-])c1O (stereo unspecified)	Tau fibril ThT 14µM
Cc1cc(C(=O)N/N=C/c2cc(Cl)cc([N+](=O)[O-])c2O)c2ccccc2n1	Tau fluor cs inconclusive, Tau fibril ThT 7.08µM
CCOC(=O)C1=C(C)OC(N)=C(C#N)C1c1cc2c(cc1[N+](=O)[O-])OCO2 (stereo unspecified)	Tau FP inhib inconclusive, Tau fluor cs inconclusive, Tau fibril ThT 28µM
CC1CC=CC2C1C(=O)N(Cc1ccccc1)C2c1ccoc1 (stereo unspecified)	none (no result: Tau FP inhib, Tau fluor cs, GoLoco inh red, Tau fibril ThT)
COc1cc(C2Nc3cccc4cccc(c34)N2)ccc1OC(C)=O	Tau fluor cs inconclusive, Tau fibril ThT inconclusive
O=[N+]([O-])c1ccc(C2Nc3cccc4cccc(c34)N2)cc1	Tau FP inhib inconclusive, Tau fluor cs 12.6µM[quencher], Tau fibril ThT 14.1µM
CC(=O)N1[C@H](Cc2ccccc2)C=C[C@]1(C)C(=O)O	none
CC(C)N1CC=C2C(C#N)=C(N)C(C#N)(C#N)[C@H](c3ccoc3)[C@H]2C1	Tau FP inhib inconclusive, Tau fibril ThT 20µM
COc1cc(C2Nc3cccc4cccc(c34)N2)cc(OC)c1O	Tau FP inhib inconclusive, Tau fluor cs 4.47µM[quencher], Tau fibril ThT 15.8µM
O=C(CNc1cccc2ccccc12)N/N=C/C=C/c1ccco1	Tau fluor cs 16µM[quencher], Tau fibril ThT inconclusive
COC/C=C/C1=CC2=CC(=O)C(C)(OC(=O)c3cnc4ccccc4n3)C(=O)C2=CN1Cc1ccccc1 (stereo unspecified)	Tau FP inhib inconclusive, Tau fluor cs inconclusive, Tau fibril ThT 10µM
Cc1oc2c(cc(NS(=O)(=O)c3ccc(C(C)C)cc3)c3ccccc32)c1C(=O)O	Tau fibril ThT inconclusive (no result: GoLoco inh red)
C=C1CCC2[C@](C)(CO)C(O)CC[C@]2(C)C1C/C=C1/C(=O)OCC1O (stereo partly specified)	none
COc1ccc(NC(=O)c2nnn(Cc3nc(-c4cc(OC)c(OC)c(OC)c4)oc3C)c2C)cc1Cl	TR SRC2 fluor cs 0.0089µM[quencher] (no result: GoLoco inh red)
COc1c(OC(C)=O)ccc(/C=C/c2ccc3cccc(OC)c3n2)c1[N+](=O)[O-]	Tau fluor cs inconclusive, Tau fibril ThT 8.91µM
COC(=O)C[C@H](NC(=O)[C@H](C)NC(=O)[C@@H](NC(=O)OCc1ccccc1)C(C)C)C(=O)CF	none
Cc1ccc2c(c1C)NC(C(=O)O)C1CC=CC21 (stereo unspecified)	Tau FP inhib inconclusive, Tau fluor cs inconclusive, Tau fibril ThT 11µM
CCCCS(=O)(=O)N1C2=NC(C(=O)OC)=C(C(=O)OC)[C@@H]3Nc4ccccc4[C@]23C[C@H]1C(=O)OC	none
COc1ccc(/C=C2\SC(=O)N(CCNC(=O)Cc3coc4cc(C)ccc34)C2=O)cc1OC	Tau FP inhib inconclusive, Tau fibril ThT 12.6µM
Cc1ccc2c(c1)-c1ccccc1S(=O)(=O)N2	none
O=C1[C@H]2[C@H]3[C@H](O)[C@H](O)C/C(=N/OCc4ccccc4)[C@H]3CC[C@@H]2C(=O)N1C1CCCCC1	none (no result: GoLoco inh red)
COc1cc(NS(=O)(=O)c2ccc([N+](=O)[O-])cc2)c2ncccc2c1	none (no result: Tau FP inhib, Tau fluor cs, GoLoco inh red, Tau fibril ThT)
O=C(O)c1ccccc1OS(=O)(=O)O	none (no result: Tau FP inhib, Tau fluor cs, GoLoco inh red, Tau fibril ThT)
O=C(Nc1ccc2c(c1)OCCO2)c1cc2sccc2n1Cc1ccccc1	Tau fluor cs 14µM[quencher]
CC(=O)Nc1cccc(C(=O)/C=C/c2ccco2)c1	Tau FP inhib inconclusive, Tau fluor cs inconclusive, Tau fibril ThT 25µM
C/C(=N\N=C(N)N)c1cccc([N+](=O)[O-])c1	none
CCc1nnc(SCc2cccc(Cl)c2)c2cc3sccc3n12	TR SRC2 fluor cs 25µM[quencher], Tau fibril ThT inconclusive (no result: GoLoco inh red)
Cn1cc([N+](=O)[O-])c(C(=O)Nc2cc(Oc3ccccc3)cc([N+](=O)[O-])c2)n1	Tau fluor cs inconclusive, TR SRC2 fluor cs inconclusive
Cc1cc(Nc2ccc(Cl)cc2)nc(NCc2ccccc2)n1	Tau FP inhib inconclusive, Tau fluor cs 18µM[quencher]
O=C(NCCN1CCN(c2cccc(Cl)c2)CC1)c1ccc(CSc2nc3ccncc3[nH]2)cc1	Tau FP inhib inconclusive, Tau fluor cs inconclusive, Tau fibril ThT inconclusive
Cc1noc(C)c1-c1ccc2ncnc(NCC3CCN(C)CC3)c2c1	none (no result: Tau FP inhib, Tau fluor cs, GoLoco inh red, Tau fibril ThT)
CN(CC(=O)Nc1cccc(C(F)(F)F)c1)S(=O)(=O)c1ccc2[nH]c3c(c2c1)CCCC3	Tau FP inhib inconclusive, Tau fluor cs 25.1µM[quencher] (no result: GoLoco inh red)
O=C(Cc1ccccc1)Nc1sc2c(c1C(=O)Nc1ccccc1)CCCCC2	TR SRC2 fluor cs inconclusive (no result: GoLoco inh red)
